Compound activity deposited in PubChem BioAssay by several laboratories.
The list is not random: actives were taken first. Their share in the collection is about 1.8%.
PrP 5UTR inh: inhibition of PrP 5' UTR reporter expression. inhibition, % (test concentration not listed). cell-based PrP 5' UTR mRNA reporter, plate reader. 340,000 tested, 0.35% active; in the data active means inhibition above about 52%
PrPC surface inh: inhibitors of human cell surface prion protein PrPC, primary screen, cell-based, TR-FRET; Major prion protein (Homo sapiens), P04156; TR-FRET read-out; inhibition, % at 13.8 µM; 370,000 tested, 0.43% active; AID 720596, 2013; in the data active means inhibition above about 24%
MazF activator: activators of E. coli MazEF toxin-antitoxin RNase, primary screen, biochemical, fluorescence, uHTS; activation, % at 20 µM; Endoribonuclease toxin MazF (Escherichia coli (strain K12)), P0AE70; 350,000 tested, 0.32% active; FAM/BHQ RNA-DNA oligo cleavage fluorescence, 5 h; in the data active means activation above about 50%
PfHsp40 yeast: rescue of yeast from PfHsp40 toxicity, primary screen, S. cerevisiae, ATP luminescence. S. cerevisiae expressing PfHsp40, growth rescue. growth rescue, % at 12.5 µM. 340,000 tested, 0.68% active. AID 504582, 2011; in the data active means growth rescue above about 28%, passing the limit was not always enough;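 further: yeast W303a lacking pdr1 and pdr3 grown in galactose medium; growth measured after three days at 30 °C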
PriA SSB inh: inhibitors of Klebsiella pneumoniae PriA binding to SSB C-terminal tail, primary screen, biochemical, AlphaScreen; PriA–SSB C-terminal tail interaction (Klebsiella pneumoniae); AlphaScreen SSBct-PriA binding, biotinylated peptide; inhibition, % at 33 µM; 430,000 tested, 0.6% active; AID 1272365, 2023; in the data active means inhibition mostly above about 37%, no sharp cut-off; inactive means mostly below about 20%
PrPC TRFRET cf: confirmation of inhibitors of cell surface human prion protein, confirmation, cell-based, TR-FRET. shares compounds with PrPC surface inh. cell surface PrPC level. inhibition, % at 13.8 µM. 1,500 tested, 65% active. AID 743200, 2013; in the data active means inhibition above about 25%
LD9 cytotox: cytotoxicity in LD9 cells, cytotoxicity control for cell surface PrPc inhibitor project, cell-based, luminescence, high throughput. luminescence viability. inhibition, % at 13.8 µM. AID 743201, 2013. shares compounds with PrPC surface inh. 1,500 tested, 29% active; in the data active means inhibition above about 9.5%
Of the large screens only hits and unclear results are named; the others gave an inactive call (follow-up assays come after a bar, where shown).

CCOC(=O)N1CCN(C(=O)COc2ccc3ccccc3c2Br)CC1	PrPC surface inh 49.6 | PrPC TRFRET cf 78.7 | LD9 cytotox inactive
Cc1csc(NC(=O)CSc2nc(C(C)C)nc3ccccc23)n1	PrPC surface inh 84 | PrPC TRFRET cf 105 | LD9 cytotox inactive
S=C(NC1CC1)N1CCN(c2ccc(Cl)cc2)CC1	none
O=C(O)COc1ccccc1/C=N/NC(=O)CN1CCN(Cc2ccccc2Cl)CC1	none
CCN(CC)C(=S)Nc1cc(C(=O)OC)ccc1C(=O)OC	PrPC surface inh 25 | PrPC TRFRET cf inactive | LD9 cytotox inactive
Cc1cc2oc(=O)cc(-c3cc4ccccc4o3)c2cc1O	none
CC(C)c1nc(SCC(=O)Nc2ccc(N(C)C)cc2)c2ccccc2n1	PrPC surface inh 79 | PrPC TRFRET cf 93 | LD9 cytotox inactive
CCOC(=O)c1c(NC(=O)COC(=O)CCOc2cc(C)ccc2C)sc(C(=O)N(C)C)c1C	none
COc1ccc(CNC(=O)CN2C(=O)C3CCCN3c3ncc(Cl)cc32)cc1 (centres undefined)	PrPC surface inh 26 | PrPC TRFRET cf inactive | LD9 cytotox inactive
Cc1ccc(S(=O)(=O)c2cccc(S(=O)(=O)N3CCCC3)c2)cc1S(=O)(=O)N1CCCC1	PrPC surface inh 34 | PrPC TRFRET cf 30 | LD9 cytotox inactive
NC(=O)CSc1cn(Cc2cccc(F)c2)c2ccccc12	none
Cc1cccc(OCC(O)CN2CCN(c3ccccn3)CC2)c1C (centres undefined)	none
COCCN1CCCc2ccc(NS(=O)(=O)c3ccc(Cl)cc3)cc21	none (no result: PrP 5UTR inh, PrPC surface inh, MazF activator, PfHsp40 yeast)
Cc1ccc(C(C)C)c(OCc2ccc(C(=O)N/N=C/c3ccc(O)c(O)c3)cc2)c1	PrPC surface inh 28 (no result: PriA SSB inh) | PrPC TRFRET cf 41 | LD9 cytotox 11
C=CCn1cc(/C=N/Nc2nc3ccccc3[nH]2)c2ccccc21	PrPC surface inh 27 (no result: PriA SSB inh) | PrPC TRFRET cf inactive | LD9 cytotox 14
Oc1ccc(/C=N/Nc2nccnc2Cl)c(O)c1	PrPC surface inh 24.7 (no result: PriA SSB inh) | PrPC TRFRET cf 33.2 | LD9 cytotox 23.9
COc1ccc(-c2nc3ccc(Br)cn3c2Cc2cccc(Cl)c2)cc1OC	PrPC surface inh 27 (no result: PrP 5UTR inh, MazF activator, PfHsp40 yeast, PriA SSB inh) | PrPC TRFRET cf 61 | LD9 cytotox inactive
CC(=O)c1nnn(-c2nc(N)nc(N(c3ccccc3)c3ccccc3)n2)c1C	PrPC surface inh 25 | PrPC TRFRET cf 91 | LD9 cytotox inactive
COc1ccc(C(=O)CC(=O)C(=O)Nc2cc(OC)c(OC)c(OC)c2)cc1	none
CC(C)CSc1nnc2c3ccccc3n(C)c2n1	PrPC surface inh 57.6 | PrPC TRFRET cf 66.3 | LD9 cytotox inactive
c1ccc(N(c2ccccc2)c2nc(N3CCCC3)nc(-n3ccnc3)n2)cc1	none
c1csc(CNc2nc(NCC3CCCCC3)c3sccc3n2)c1	PrPC surface inh 26 (no result: PrP 5UTR inh, MazF activator, PfHsp40 yeast, PriA SSB inh) | PrPC TRFRET cf 26 | LD9 cytotox 14
CCN(CC)c1ccc(C(NC(=O)C(C)C)c2ccc3cccnc3c2O)cc1 (centres undefined)	none (no result: PrP 5UTR inh, PfHsp40 yeast, PriA SSB inh)
CCOc1ccc(/C(O)=C2\C(=O)C(=O)N(c3ccccn3)C2c2ccccc2F)c(C)c1 (centres undefined)	PrPC surface inh 34 (no result: PrP 5UTR inh, PfHsp40 yeast, PriA SSB inh) | PrPC TRFRET cf 67 | LD9 cytotox inactive
O=C(CCC(=O)c1cccs1)NC(c1ccccc1)c1ccccc1	PrPC surface inh 32.6 | PrPC TRFRET cf inactive | LD9 cytotox inactive
CCOC(=O)c1c(C)[nH]c(C(=O)NN=Cc2ccccc2Cl)c1C	none (no result: PrP 5UTR inh, PrPC surface inh, MazF activator, PfHsp40 yeast)
O=C(c1ccc(F)cc1)N(CCCn1ccnc1)c1nc2c(F)cccc2s1	none (no result: PrP 5UTR inh, PrPC surface inh, MazF activator, PfHsp40 yeast)
Cc1cccc(Nc2nc(NCc3ccco3)c3ccccc3n2)c1	PrPC surface inh 29.7 | PrPC TRFRET cf 31.4 | LD9 cytotox 29.3
COc1ccc(-c2csc(NC(=O)c3cc(Cl)sc3Cl)n2)cc1C	none (no result: PrP 5UTR inh, PrPC surface inh, MazF activator, PfHsp40 yeast)
c1ccc(Nc2nc(NCc3ccco3)c3ccccc3n2)cc1	PrPC surface inh 27.8 | PrPC TRFRET cf 35.2 | LD9 cytotox 15.4
Cc1ccc(C(=O)Nc2cc(S(=O)(=O)N3CCOCC3)ccc2N2CCCC2)cc1	PrPC surface inh 46.0 | PrPC TRFRET cf 49.6 | LD9 cytotox inactive
Nc1cc(=O)[nH]c(SCC(=O)N2CCCC2)n1	none
